What all share (assay): HT-SELEX; high values mean tight binding
Holding throughout (conditions): protein: recombinant; vector His6-GST; dsDNA, one strand shown

One test addresses T1, SALL4 ZFC4 WT (HT-SELEX) (Mus musculus, UniProt Q8BX22 870-940).
T1 sequence: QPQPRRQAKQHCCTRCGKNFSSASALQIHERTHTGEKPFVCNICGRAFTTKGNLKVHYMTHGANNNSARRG
The method in brief:
(§1)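 Binding signal is expressed as fold change in each canonical k-mer's read fraction over the initial random library. To obtain it, 1 µg of purified recombinant mouse SALL4 zinc finger cluster 4 (residues 870–940) was incubated for 10 min at room temperature with library DNA (1.5 µg first cycle, 200 ng later cycles) in 100 µl of 10 mM Tris–HCl pH 7.5, 50 mM NaCl, poly(dI-dC) and DTT. Ni2+ bead-captured complexes went through washing, PCR amplification and reselection for up to 6 cycles, in triplicate, before MiSeq sequencing and scanning for 6-mers.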

For test [1], the target named is T2, SALL4 ZFC4 R900W (HT-SELEX) (Mus musculus, UniProt Q8BX22 870-940, R900W).
T2 sequence: T1 sequence with R31W
The method in brief:
as §1

For test [2], the target named is T3, SALL4 ZFC4 G921D (HT-SELEX) (Mus musculus, UniProt Q8BX22 870-940, G921D).
T3 sequence: T1 sequence with G52D
The procedure, abridged:
as §1

Positions count from the first letter of the chain named.

In the case of AAATAA, the binding signal with SALL4 ZFC4 WT (HT-SELEX) is 3.25 ± 0.208 fold-change vs cycle 0; in test [1] it was 2.56 ± 0.166 fold-change vs cycle 0; in test [2] it was 2.14 ± 0.25 fold-change vs cycle 0.

As for AGAGAA, the values for the binding signal (with SALL4 ZFC4 WT (HT-SELEX); in test [1]; in test [2]) were 1.42 ± 0.0467 fold-change vs cycle 0, 1.64 ± 0.0726 fold-change vs cycle 0 and 1.46 ± 0.11 fold-change vs cycle 0, respectively.

Turning to CTAGTA, the values for the binding signal (with SALL4 ZFC4 WT (HT-SELEX); in test [1]; in test [2]) were 1.34 ± 0.0412 fold-change vs cycle 0, 1.54 ± 0.0865 fold-change vs cycle 0 and 1.39 ± 0.135 fold-change vs cycle 0, respectively.

In the case of ACACCA, the binding signal with SALL4 ZFC4 WT (HT-SELEX) came to 0.735 ± 0.0297 fold-change vs cycle 0; in test [1], 0.841 ± 0.0318 fold-change vs cycle 0; in test [2], 0.903 ± 0.0271 fold-change vs cycle 0.

For the sequence CTAGAG, the values for the binding signal (with SALL4 ZFC4 WT (HT-SELEX); in test [1]; in test [2]) were 0.862 ± 0.0503 fold-change vs cycle 0, 1 ± 0.0918 fold-change vs cycle 0 and 1.03 ± 0.068 fold-change vs cycle 0, respectively.

For the sequence GAACGA, the binding signal with SALL4 ZFC4 WT (HT-SELEX) was determined as 0.753 ± 0.0422 fold-change vs cycle 0; in test [1], 0.856 ± 0.0556 fold-change vs cycle 0; in test [2] it was 0.9 ± 0.0297 fold-change vs cycle 0.

Turning to AGGCAG, the figures for the binding signal (in the test with SALL4 ZFC4 WT (HT-SELEX); in test [1]; in test [2]) were 0.306 ± 0.00652 fold-change vs cycle 0, 0.366 ± 0.0295 fold-change vs cycle 0 and 0.484 ± 0.0834 fold-change vs cycle 0, respectively.

Consider AGCTAG, for which the figures for the binding signal (with SALL4 ZFC4 WT (HT-SELEX); in test [1]; in test [2]) were 0.723 ± 0.0356 fold-change vs cycle 0, 0.815 ± 0.0265 fold-change vs cycle 0 and 0.874 ± 0.021 fold-change vs cycle 0, respectively.

CTACAC: the results for the binding signal (with SALL4 ZFC4 WT (HT-SELEX); in test [1]; in test [2]) were 0.733 ± 0.0291 fold-change vs cycle 0, 0.845 ± 0.0188 fold-change vs cycle 0 and 0.893 ± 0.0116 fold-change vs cycle 0, respectively.

For the sequence CTGCAA, the binding signal in the test with SALL4 ZFC4 WT (HT-SELEX) was 0.58 ± 0.0126 fold-change vs cycle 0; in test [1] it was 0.651 ± 0.015 fold-change vs cycle 0; in test [2], 0.729 ± 0.0483 fold-change vs cycle 0.

Regarding AGCTTG, the binding signal with SALL4 ZFC4 WT (HT-SELEX) worked out at 0.638 ± 0.0175 fold-change vs cycle 0; in test [1] it was 0.764 ± 0.0176 fold-change vs cycle 0; in test [2], 0.841 ± 0.049 fold-change vs cycle 0.

In the case of CGGTTC, the binding signal with SALL4 ZFC4 WT (HT-SELEX) was 0.342 ± 0.0141 fold-change vs cycle 0; in test [1], 0.423 ± 0.038 fold-change vs cycle 0; in test [2], 0.53 ± 0.0844 fold-change vs cycle 0.

Consider CAGTGG, for which the binding signal with SALL4 ZFC4 WT (HT-SELEX) came out at 0.426 ± 0.0423 fold-change vs cycle 0; in test [1] it was 0.497 ± 0.0328 fold-change vs cycle 0; in test [2], 0.595 ± 0.0248 fold-change vs cycle 0.

For CTTTGC, the binding signal in the test with SALL4 ZFC4 WT (HT-SELEX) was 0.581 ± 0.0144 fold-change vs cycle 0; in test [1], 0.663 ± 0.0189 fold-change vs cycle 0; in test [2], 0.743 ± 0.024 fold-change vs cycle 0.

For ATGGAA, the values for the binding signal (with SALL4 ZFC4 WT (HT-SELEX); in test [1]; in test [2]) were 1.5 ± 0.0823 fold-change vs cycle 0, 1.48 ± 0.0671 fold-change vs cycle 0 and 1.36 ± 0.0808 fold-change vs cycle 0, respectively.

Consider AAACGT, for which the figures for the binding signal (in the test with SALL4 ZFC4 WT (HT-SELEX); in test [1]; in test [2]) were 1.02 ± 0.0198 fold-change vs cycle 0, 1.17 ± 0.0143 fold-change vs cycle 0 and 1.14 ± 0.0434 fold-change vs cycle 0, respectively.

Regarding AATATC, the binding signal was 2.49 ± 0.203 fold-change vs cycle 0 with SALL4 ZFC4 WT (HT-SELEX), 1.88 ± 0.0733 fold-change vs cycle 0 in test [1] and 1.75 ± 0.14 fold-change vs cycle 0 in test [2].

On to CCGAAG, for which the binding signal was 0.38 ± 0.0225 fold-change vs cycle 0 with SALL4 ZFC4 WT (HT-SELEX), 0.441 ± 0.0244 fold-change vs cycle 0 in test [1] and 0.553 ± 0.046 fold-change vs cycle 0 in test [2].

With ACGTTG, the binding signal with SALL4 ZFC4 WT (HT-SELEX) was determined as 0.659 ± 0.0218 fold-change vs cycle 0; in test [1] it was 0.753 ± 0.0161 fold-change vs cycle 0; in test [2], 0.822 ± 0.0177 fold-change vs cycle 0.

For AACGGT, the binding signal with SALL4 ZFC4 WT (HT-SELEX) is 0.689 ± 0.0523 fold-change vs cycle 0; in test [1], 0.7682 ± 0.0076 fold-change vs cycle 0; in test [2], 0.832 ± 0.0229 fold-change vs cycle 0.

Turning to AAGTGT, the binding signal came out at 1.24 ± 0.0333 fold-change vs cycle 0 in the test with SALL4 ZFC4 WT (HT-SELEX), 1.35 ± 0.0203 fold-change vs cycle 0 in test [1] and 1.3 ± 0.0159 fold-change vs cycle 0 in test [2].

In the case of ACACGA, the binding signal in the test with SALL4 ZFC4 WT (HT-SELEX) was 0.663 ± 0.0255 fold-change vs cycle 0; in test [1], 0.777 ± 0.0248 fold-change vs cycle 0; in test [2], 0.869 ± 0.0214 fold-change vs cycle 0.

Turning to CCTCAC, the binding signal in the test with SALL4 ZFC4 WT (HT-SELEX) was 0.47 ± 0.0318 fold-change vs cycle 0; in test [1] it was 0.561 ± 0.0275 fold-change vs cycle 0; in test [2], 0.658 ± 0.0448 fold-change vs cycle 0.

Take CCCTAG: the binding signal with SALL4 ZFC4 WT (HT-SELEX) stood at 0.516 ± 0.0342 fold-change vs cycle 0; in test [1] it was 0.601 ± 0.0265 fold-change vs cycle 0; in test [2], 0.667 ± 0.029 fold-change vs cycle 0.

As to TCGACA, the binding signal in the test with SALL4 ZFC4 WT (HT-SELEX) is 0.525 ± 0.0359 fold-change vs cycle 0; in test [1], 0.609 ± 0.0106 fold-change vs cycle 0; in test [2] it was 0.731 ± 0.0296 fold-change vs cycle 0.

For the sequence CTAAGC, the binding signal is 0.7 ± 0.0291 fold-change vs cycle 0 in the test with SALL4 ZFC4 WT (HT-SELEX), 0.793 ± 0.0207 fold-change vs cycle 0 in test [1] and 0.857 ± 0.014 fold-change vs cycle 0 in test [2].

Consider ATGCTA, for which the binding signal in the test with SALL4 ZFC4 WT (HT-SELEX) was found to be 1.28 ± 0.0551 fold-change vs cycle 0; in test [1], 1.34 ± 0.0761 fold-change vs cycle 0; in test [2], 1.31 ± 0.0688 fold-change vs cycle 0.

With TCCGAA, the binding signal in the test with SALL4 ZFC4 WT (HT-SELEX) is 0.618 ± 0.0382 fold-change vs cycle 0; in test [1], 0.692 ± 0.0361 fold-change vs cycle 0; in test [2] it was 0.791 ± 0.046 fold-change vs cycle 0.

Take GTTCAA: the binding signal was found to be 1.2 ± 0.0638 fold-change vs cycle 0 in the test with SALL4 ZFC4 WT (HT-SELEX), 1.34 ± 0.0679 fold-change vs cycle 0 in test [1] and 1.3 ± 0.0535 fold-change vs cycle 0 in test [2].

With CCTAAC, the figures for the binding signal (with SALL4 ZFC4 WT (HT-SELEX); in test [1]; in test [2]) were 0.883 ± 0.0279 fold-change vs cycle 0, 0.976 ± 0.0147 fold-change vs cycle 0 and 1 ± 0.0113 fold-change vs cycle 0, respectively.

Source of the values: PMC9838217, “Structure of SALL4 zinc finger domain reveals link between AT-rich DNA binding and Okihiro syndrome”.
